# Source: the supplement of paper PMC4466140
# Columns and labels:
# Experiment in all cases: SPOT peptide array binding signal intensity (averaged, normalized) (arbitrary units (background-subtracted, floor 0; scale differs between SH3 domains)); higher = stronger binding of the SH3 domain to the peptide
# CaNbp2 = target: CaNbp2
# Outline: (§1)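 GST-fused SH3 domains from four yeast species were expressed in E. coli BL21(DE3), purified on glutathione Sepharose and incubated at 10 μg/ml overnight at 4°C in TBS-based blocking buffer on cellulose membranes carrying synthetic 15-mer peptides, with cysteines replaced by serines. Bound protein was detected with anti-GST antibody, an HRP anti-mouse secondary and luminol, then imaged and quantified with Genespotter. Binding signal is the normalized, background-subtracted spot intensity averaged over replicates, in arbitrary units that differ between domains.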
# CaRvs167 = target: CaRvs167
# Outline: as §1
# CaRvs167-3 = target: CaRvs167-3
# Outline: as §1
# CaSho1 = target: CaSho1
# Outline: as §1
# CaSla1-D1-D2 = target: CaSla1-D1-D2
# Outline: as §1
# CaSla1-D3 = target: CaSla1-D3
# Outline: as §1
# ScAbp1 = target: ScAbp1
# Outline: as §1
# ScBbc1 = target: ScBbc1
# Outline: as §1
# ScBem1-D1 = target: ScBem1-D1
# Outline: as §1
# ScBzz1-D1 = target: ScBzz1-D1
# Outline: as §1
# ScBzz1-D2 = target: ScBzz1-D2
# Outline: as §1
# ScCyk3 = target: ScCyk3
# Outline: as §1
# ScFus1 = target: ScFus1
# Outline: as §1
# ScHof1 = target: ScHof1
# Outline: as §1
# ScHse1 = target: ScHse1
# Outline: as §1
# ScLsb1 = target: ScLsb1
# Outline: as §1
# ScLsb2 = target: ScLsb2
# Outline: as §1
# ScLsb3 = target: ScLsb3
# Outline: as §1
# ScLsb4 = target: ScLsb4
# Outline: as §1
# ScMyo3 = target: ScMyo3
# Outline: as §1
# ScMyo5 = target: ScMyo5
# Outline: as §1
# ScNbp2 = target: ScNbp2
# Outline: as §1
# ScPex13 = target: ScPex13
# Outline: as §1
# ScRvs167 = target: ScRvs167
# Outline: as §1
# ScSho1 = target: ScSho1
# Outline: as §1
# ScSla1-D1-D2 = target: ScSla1-D1-D2
# Outline: as §1
# ScSla1-D3 = target: ScSla1-D3
# Outline: as §1
# SpAbp1-D1 = target: SpAbp1-D1
# Outline: as §1
# SpBbc1 = target: SpBbc1
# Outline: as §1
# SpBzz1-D1 = target: SpBzz1-D1
# Outline: as §1
# SpBzz1-D2 = target: SpBzz1-D2
# Outline: as §1
# SpCyk3 = target: SpCyk3
# Outline: as §1
# SpHof1 = target: SpHof1
# Outline: as §1
# SpHof1-2 = target: SpHof1-2
# Outline: as §1
# SpHof1-3 = target: SpHof1-3
# Outline: as §1
# SpHse1 = target: SpHse1
# Outline: as §1
# SpLsb1 = target: SpLsb1
# Outline: as §1
# SpLsb4 = target: SpLsb4
# Outline: as §1
# SpMyo1 = target: SpMyo1
# Outline: as §1
# SpNbp2 = target: SpNbp2
# Outline: as §1
# SpPex13 = target: SpPex13
# Outline: as §1
# SpRvs167 = target: SpRvs167
# Outline: as §1
# SpSla1-D1-D2 = target: SpSla1-D1-D2
# Outline: as §1
# SpSla1-D3 = target: SpSla1-D3
# Outline: as §1
# AgAbp1 = target: AgAbp1
# Outline: as §1
# AgBbc1 = target: AgBbc1
# Outline: as §1
# AgBem1-D1 = target: AgBem1-D1
# Outline: as §1
# AgBzz1-D1 = target: AgBzz1-D1
# Outline: as §1
# AgBzz1-D2 = target: AgBzz1-D2
# Outline: as §1
# AgCyk3 = target: AgCyk3
# Outline: as §1
# AgFus1 = target: AgFus1
# Outline: as §1
# AgHof1 = target: AgHof1
# Outline: as §1
# AgHse1 = target: AgHse1
# Outline: as §1
# AgLsb1 = target: AgLsb1
# Outline: as §1
# AgLsb4 = target: AgLsb4
# Outline: as §1
# AgMyo5 = target: AgMyo5
# Outline: as §1
# AgNbp2 = target: AgNbp2
# Outline: as §1
# AgRvs167 = target: AgRvs167
# Outline: as §1
# AgSho1 = target: AgSho1
# Outline: as §1
# AgSla1-D1-D2 = target: AgSla1-D1-D2
# Outline: as §1
# AgSla1-D3 = target: AgSla1-D3
# Outline: as §1
# CaAbp1-D1 = target: CaAbp1-D1
# Outline: as §1
# CaAbp1-D2 = target: CaAbp1-D2
# Outline: as §1
# CaBbc1 = target: CaBbc1
# Outline: as §1
# CaBem1-D1 = target: CaBem1-D1
# Outline: as §1
# CaBzz1-D1 = target: CaBzz1-D1
# Outline: as §1
# CaBzz1-D2 = target: CaBzz1-D2
# Outline: as §1
# CaCyk3 = target: CaCyk3
# Outline: as §1
# CaFus1 = target: CaFus1
# Outline: as §1
# CaHof1 = target: CaHof1
# Outline: as §1
# CaHse1 = target: CaHse1
# Outline: as §1
# CaLsb1 = target: CaLsb1
# Outline: as §1
# CaLsb4 = target: CaLsb4
# Outline: as §1
# CaMyo5 = target: CaMyo5
# Outline: as §1
binder,measurement,setting,value
TTAPALPSLPPPPLL,SPOT peptide array binding signal intensity,CaNbp2,≤ 0
same,SPOT peptide array binding signal intensity,CaRvs167,1
same,SPOT peptide array binding signal intensity,CaRvs167-3,1
same,SPOT peptide array binding signal intensity,CaSho1,≤ 0
same,SPOT peptide array binding signal intensity,CaSla1-D1-D2,≤ 0
same,SPOT peptide array binding signal intensity,CaSla1-D3,0.25
same,SPOT peptide array binding signal intensity,ScAbp1,1
same,SPOT peptide array binding signal intensity,ScBbc1,1
same,SPOT peptide array binding signal intensity,ScBem1-D1,2
same,SPOT peptide array binding signal intensity,ScBzz1-D1,190
same,SPOT peptide array binding signal intensity,ScBzz1-D2,≤ 0
same,SPOT peptide array binding signal intensity,ScCyk3,≤ 0
same,SPOT peptide array binding signal intensity,ScFus1,≤ 0
same,SPOT peptide array binding signal intensity,ScHof1,2250
same,SPOT peptide array binding signal intensity,ScHse1,≤ 0
same,SPOT peptide array binding signal intensity,ScLsb1,≤ 0
same,SPOT peptide array binding signal intensity,ScLsb2,≤ 0
same,SPOT peptide array binding signal intensity,ScLsb3,≤ 0
same,SPOT peptide array binding signal intensity,ScLsb4,≤ 0
same,SPOT peptide array binding signal intensity,ScMyo3,2800
same,SPOT peptide array binding signal intensity,ScMyo5,2300
same,SPOT peptide array binding signal intensity,ScNbp2,≤ 0
same,SPOT peptide array binding signal intensity,ScPex13,214
same,SPOT peptide array binding signal intensity,ScRvs167,≤ 0
same,SPOT peptide array binding signal intensity,ScSho1,42
same,SPOT peptide array binding signal intensity,ScSla1-D1-D2,≤ 0
same,SPOT peptide array binding signal intensity,ScSla1-D3,1.5
same,SPOT peptide array binding signal intensity,SpAbp1-D1,≤ 0
same,SPOT peptide array binding signal intensity,SpBbc1,7.5
same,SPOT peptide array binding signal intensity,SpBzz1-D1,124
same,SPOT peptide array binding signal intensity,SpBzz1-D2,≤ 0
same,SPOT peptide array binding signal intensity,SpCyk3,1
same,SPOT peptide array binding signal intensity,SpHof1,≤ 0
same,SPOT peptide array binding signal intensity,SpHof1-2,39.8
same,SPOT peptide array binding signal intensity,SpHof1-3,≤ 0
same,SPOT peptide array binding signal intensity,SpHse1,≤ 0
same,SPOT peptide array binding signal intensity,SpLsb1,≤ 0
same,SPOT peptide array binding signal intensity,SpLsb4,≤ 0
same,SPOT peptide array binding signal intensity,SpMyo1,1940
same,SPOT peptide array binding signal intensity,SpNbp2,≤ 0
same,SPOT peptide array binding signal intensity,SpPex13,11
same,SPOT peptide array binding signal intensity,SpRvs167,≤ 0
same,SPOT peptide array binding signal intensity,SpSla1-D1-D2,4
same,SPOT peptide array binding signal intensity,SpSla1-D3,2
NSMRPPLLIPAATTK,SPOT peptide array binding signal intensity,AgAbp1,0.5
same,SPOT peptide array binding signal intensity,AgBbc1,13.5
same,SPOT peptide array binding signal intensity,AgBem1-D1,450
same,SPOT peptide array binding signal intensity,AgBzz1-D1,19
same,SPOT peptide array binding signal intensity,AgBzz1-D2,16.5
same,SPOT peptide array binding signal intensity,AgCyk3,1
same,SPOT peptide array binding signal intensity,AgFus1,384
same,SPOT peptide array binding signal intensity,AgHof1,20.5
same,SPOT peptide array binding signal intensity,AgHse1,210
same,SPOT peptide array binding signal intensity,AgLsb1,128
same,SPOT peptide array binding signal intensity,AgLsb4,12
same,SPOT peptide array binding signal intensity,AgMyo5,15
same,SPOT peptide array binding signal intensity,AgNbp2,114
same,SPOT peptide array binding signal intensity,AgRvs167,2.33
same,SPOT peptide array binding signal intensity,AgSho1,390
same,SPOT peptide array binding signal intensity,AgSla1-D1-D2,4
same,SPOT peptide array binding signal intensity,AgSla1-D3,1.75
same,SPOT peptide array binding signal intensity,CaAbp1-D1,63.5
same,SPOT peptide array binding signal intensity,CaAbp1-D2,121
same,SPOT peptide array binding signal intensity,CaBbc1,47.2
same,SPOT peptide array binding signal intensity,CaBem1-D1,378
same,SPOT peptide array binding signal intensity,CaBzz1-D1,190
same,SPOT peptide array binding signal intensity,CaBzz1-D2,111
same,SPOT peptide array binding signal intensity,CaCyk3,5.5
same,SPOT peptide array binding signal intensity,CaFus1,1550
same,SPOT peptide array binding signal intensity,CaHof1,0.5
same,SPOT peptide array binding signal intensity,CaHse1,103
same,SPOT peptide array binding signal intensity,CaLsb1,13.2
same,SPOT peptide array binding signal intensity,CaLsb4,516
same,SPOT peptide array binding signal intensity,CaMyo5,133
same,SPOT peptide array binding signal intensity,CaNbp2,291
same,SPOT peptide array binding signal intensity,CaRvs167,83.8
same,SPOT peptide array binding signal intensity,CaRvs167-3,3.75
same,SPOT peptide array binding signal intensity,CaSho1,1320
same,SPOT peptide array binding signal intensity,CaSla1-D1-D2,244
same,SPOT peptide array binding signal intensity,CaSla1-D3,317
same,SPOT peptide array binding signal intensity,ScAbp1,4
same,SPOT peptide array binding signal intensity,ScBbc1,1.5
same,SPOT peptide array binding signal intensity,ScBem1-D1,≤ 0
same,SPOT peptide array binding signal intensity,ScBzz1-D1,7.5
same,SPOT peptide array binding signal intensity,ScBzz1-D2,19.5
same,SPOT peptide array binding signal intensity,ScCyk3,6
same,SPOT peptide array binding signal intensity,ScFus1,508
same,SPOT peptide array binding signal intensity,ScHof1,≤ 0
same,SPOT peptide array binding signal intensity,ScHse1,160
same,SPOT peptide array binding signal intensity,ScLsb1,232
same,SPOT peptide array binding signal intensity,ScLsb2,1
same,SPOT peptide array binding signal intensity,ScLsb3,303
same,SPOT peptide array binding signal intensity,ScLsb4,208
same,SPOT peptide array binding signal intensity,ScMyo3,47.5
same,SPOT peptide array binding signal intensity,ScMyo5,8.5
same,SPOT peptide array binding signal intensity,ScNbp2,150
same,SPOT peptide array binding signal intensity,ScPex13,222
same,SPOT peptide array binding signal intensity,ScRvs167,53.7
same,SPOT peptide array binding signal intensity,ScSho1,562
same,SPOT peptide array binding signal intensity,ScSla1-D1-D2,266
same,SPOT peptide array binding signal intensity,ScSla1-D3,430
same,SPOT peptide array binding signal intensity,SpAbp1-D1,27
same,SPOT peptide array binding signal intensity,SpBbc1,2.75
same,SPOT peptide array binding signal intensity,SpBzz1-D1,273
same,SPOT peptide array binding signal intensity,SpBzz1-D2,53.8
same,SPOT peptide array binding signal intensity,SpCyk3,3
same,SPOT peptide array binding signal intensity,SpHof1,36
same,SPOT peptide array binding signal intensity,SpHof1-2,31.8
same,SPOT peptide array binding signal intensity,SpHof1-3,41
same,SPOT peptide array binding signal intensity,SpHse1,444
same,SPOT peptide array binding signal intensity,SpLsb1,34.2
same,SPOT peptide array binding signal intensity,SpLsb4,761
same,SPOT peptide array binding signal intensity,SpMyo1,56.2
same,SPOT peptide array binding signal intensity,SpNbp2,116
same,SPOT peptide array binding signal intensity,SpPex13,37
same,SPOT peptide array binding signal intensity,SpRvs167,68.2
same,SPOT peptide array binding signal intensity,SpSla1-D1-D2,≤ 0
same,SPOT peptide array binding signal intensity,SpSla1-D3,200
